For 15 molecules, composite z-score and z-score results are on record in PubChem BioAssay.

The source made the active and inactive calls. Unless noted, the rule behind the calls is not given here.

Assay [1] relates to Wnt5a (protein binding on small-molecule microarray). Put plainly: small molecules binding Wnt5a protein – biophysical, small-molecule microarray, 635/667 nm fluorescence, primary screen (AID 1142).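 Note: fluorescence read at 667 nm with signal to noise per printed feature.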 Conditions: 635 nm fluorescence, higher = more signal.
The nature of assay [2]: ATP-based viability of Huh7 replicon cells – cell-based, CellTiter-Glo luminescence, basal, 48 h, cytotoxicity control for HCV replication inhibitor project, primary screen (AID 1143).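 Note: Huh7 hepatoma cells carrying a hepatitis C replication reporter with no stimulus; test concentration not given here.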 Conditions: higher = more signal, called active from +8 up or from −8 down.
A short description of assay [3]: Pseudomonas biofilm growth suppression – PAO1 strain, BacTiter-Glo luminescence, LB-PBS, primary screen (AID 1144). To be noted: P. aeruginosa PAO1 biofilm, 12 h, higher = more signal.
Assay [4] is described as follows: basal CRE-LacZ reporter activity in PC12 – cell-based, unstimulated, primary screen (AID 1145). To be noted: no forskolin, luminescence, 4.5 h, higher = more signal, called active from +8 up or from −8 down.
Assay [5] is described as follows: forskolin-driven CRE-LacZ activity in PC12 – cell-based, CRE-LacZ reporter, forskolin-stimulated, primary screen (AID 1146).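 Note: PC12 cells with 6xCRE LacZ reporter stimulated by forskolin 10 µM; beta-galactosidase reporter signal reflecting CREB driven transcription.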 To be noted: luminescence, 4.5 h, higher = more signal, called active from +8 up or from −8 down.
Assay [6] concerns the target Streptavidin (Streptomyces avidinii) (UniProt P22629). The experiment in a line: compounds binding control protein streptavidin – biophysical, small-molecule microarray, 635/667 nm fluorescence, artefact control for SMM compound annotation, primary screen (AID 1147).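 Note: signal reflects streptavidin binding to arrayed compounds as a control protein.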 To be noted: higher = more signal.
Assay [7] can be described thus: probe aInhba binding on compound microarray – biochemical, small-molecule microarray, 635/667 nm fluorescence, primary screen (AID 1148).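 Note: score merges 667nm spot fluorescence with signal-to-noise for antibody binding to printed compounds.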 To be noted: higher = more signal.
Assay [8] deals with Torsin-1A (Homo sapiens) (UniProt O14656). The experiment in a line: TOR1A wild-type binding on microarray – cell lysate, small-molecule microarray, lysate, 635/667 nm, primary screen (AID 1149). To be noted: COS7 hTOR1A-WT lysate, 635 nm fluorescence, higher = more signal.
Assay [9] has the same target. Put plainly: torsin A mutant lysate binding on microarrays – cell lysate, small-molecule microarray, COS7 lysate, 635/667 nm fluorescence, primary screen (AID 1150).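 Note: score pools 667 nm emission and signal to noise measuring lysate protein binding.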 Conditions: COS7 hTOR1A mutant lysate, 635 nm fluorescence, higher = more signal.
The test system of assay [10] is Sonic hedgehog protein (Shh). Put plainly: Sonic hedgehog microarray binding compounds – biochemical, small-molecule microarray, 635/667 nm fluorescence, primary screen (AID 1151).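 Note: Shh protein binding to compounds spotted on small-molecule microarray slides; score combines spot fluorescence intensity with signal-to-noise across triplicate slides.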 Conditions: 635 nm fluorescence, higher = more signal.

Chain of Torsin-1A (Homo sapiens) (O14656 whole entry, looked up): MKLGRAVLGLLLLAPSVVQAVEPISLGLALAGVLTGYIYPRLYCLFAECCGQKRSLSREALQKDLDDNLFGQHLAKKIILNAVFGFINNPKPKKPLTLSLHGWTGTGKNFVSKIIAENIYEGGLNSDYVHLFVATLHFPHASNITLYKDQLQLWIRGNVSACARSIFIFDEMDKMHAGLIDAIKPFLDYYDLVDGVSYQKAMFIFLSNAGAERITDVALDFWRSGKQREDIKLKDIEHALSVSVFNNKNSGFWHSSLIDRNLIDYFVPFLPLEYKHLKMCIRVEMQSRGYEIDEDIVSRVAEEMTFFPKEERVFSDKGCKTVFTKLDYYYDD
Chain of Streptavidin (Streptomyces avidinii) (P22629 whole entry, looked up): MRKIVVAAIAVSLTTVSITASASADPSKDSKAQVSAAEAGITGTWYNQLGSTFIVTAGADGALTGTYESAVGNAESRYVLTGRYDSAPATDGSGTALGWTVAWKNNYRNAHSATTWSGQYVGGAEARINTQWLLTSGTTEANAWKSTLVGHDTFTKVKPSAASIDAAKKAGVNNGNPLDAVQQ

Consider `O=C(NCC(O)CO)[C@@]1(Cc2ccccc2)N=C(c2ccc(OCCCO)cc2)O[C@H]1c1ccccc1` (stereo not given in full), for which the composite z-score in assay [1] was 0.626; in [6] it was 0.993; in [7] it was 1.03; in the assay with Torsin-1A (Homo sapiens) [8] it was 0.477; with Torsin-1A (Homo sapiens) [9], 1.23; in assay [10], -0.959. The z-score was -2.66 (inactive) in [2], -0.473 (inactive) in assay [3], 3.33 (inactive) in [4] and 0.768 (inactive) in [5].

Take `Cc1cccc(/C=C/C=O)c1`: the composite z-score in [1] was -0.0267; in assay [6], 1.04; in assay [7], -0.0963; in the assay with Torsin-1A (Homo sapiens) [8] it was -0.782; with Torsin-1A (Homo sapiens) [9] it was -0.295; in assay [10], 0.0638. The z-score in [2] is 0.585 (inactive); in assay [3], 0.16 (inactive); in [4], 0.0924 (inactive); in [5], -0.0647 (inactive).

As for `C=C[C@H](C)[C@H](O)c1ccc(OCCO)cc1`, the composite z-score is -0.965 in assay [1]; -1.29 in assay [6]; -0.209 in assay [7]; -2.73 with Torsin-1A (Homo sapiens) [8]; -1.99 with Torsin-1A (Homo sapiens) [9]; -0.773 in [10]. Besides, the z-score is -1.45 (inactive) in assay [2], 0.733 (inactive) in assay [3], -0.272 (inactive) in [4] and 0.0034 (inactive) in assay [5].

As for `CC(c1ccccc1)C(O)C1C=CC2C(=O)N(c3ccccc3)C(=O)C2N1Nc1ccccc1F` (stereo not given), the composite z-score is 0.0426 in [1]; 0.527 in [6]; -0.125 in assay [7]; -0.468 with Torsin-1A (Homo sapiens) [8]; 0.0393 with Torsin-1A (Homo sapiens) [9]; -0.0558 in assay [10]. In addition, the z-score in assay [2] is -2.63 (inactive); in assay [3], -1.29 (inactive); in [4], 0.173 (inactive); in assay [5], 0.406 (inactive).

As to `C=C(C(=O)CC[C@@H](OC(=O)c1cccnc1)c1ccc(CO)o1)C(C)C`, the composite z-score came to 0.27 in [1]; 0.156 in assay [6]; 0.209 in [7]; 0.787 in the assay with Torsin-1A (Homo sapiens) [8]; 0.584 in the assay with Torsin-1A (Homo sapiens) [9]; 1.75 in [10]. Besides, the z-score in assay [2] was 0.184 (inactive); in [3], 0.228 (inactive); in [4] it was 0.48 (inactive); in assay [5], -0.135 (inactive).

For `CCCCC(=O)N(Cc1ccccc1F)[C@@H]1CC(C(=O)NCCO)=C[C@H](Oc2c(I)cc(CO)cc2OC)[C@H]1O`, the composite z-score in assay [1] was 1.91; in [6], -0.291; in [7], 0.0541; in the assay with Torsin-1A (Homo sapiens) [8], 1.68; in the assay with Torsin-1A (Homo sapiens) [9] it was 0.769; in [10], 2.45. Moreover, the z-score in assay [2] was -2.1 (inactive); in [3], -0.43 (inactive); in assay [4], 0.673 (inactive); in [5], 0.377 (inactive).

On to `[N-]=[N+]=NCc1ccccc1C[C@@]1(C(=O)NCc2ccccc2)N=C(c2ccc(OCCCO)cc2)O[C@@H]1c1ccccc1CN=[N+]=[N-]`, for which the composite z-score was 0.262 in [1]; 1.19 in assay [6]; 0.406 in [7]; 0.327 with Torsin-1A (Homo sapiens) [8]; 0.367 with Torsin-1A (Homo sapiens) [9]; -0.603 in assay [10]. In addition, the z-score in assay [2] is -3.35 (inactive); in assay [3], 0.503 (inactive); in [4], 0.297 (inactive); in assay [5], 0.448 (inactive).

`COc1ccccc1CN1C(=O)c2ccccc2[C@](Cc2ccccc2I)(C(=O)NCc2ccccc2)[C@@H]1c1ccc(CO)cc1`: the composite z-score in [1] is 0.0733; in assay [6], -0.476; in assay [7], 0.0627; with Torsin-1A (Homo sapiens) [8] it was 0.999; in the assay with Torsin-1A (Homo sapiens) [9] it was 2.06; in [10], -0.197. The z-score is -0.553 (inactive) in assay [2], 0.166 (inactive) in assay [3], -0.412 (inactive) in assay [4] and -0.0005 (inactive) in [5].

Consider `CC(=O)NCCCC[C@@H]1NC(=O)[C@@H]2C[C@H](C(=O)NCCCCCC[N+](C)(C)C)[C@H](c3cccc(OCCO)c3)N2C1=O`, for which the composite z-score in assay [1] is 0.505; in assay [6], -0.206; in [7], -0.0425; with Torsin-1A (Homo sapiens) [8], 0.964; in the assay with Torsin-1A (Homo sapiens) [9], 1.43; in assay [10], 2.04. Further, the z-score in assay [2] is -0.134 (inactive); in [3] it was -0.445 (inactive); in assay [4], -0.947 (inactive); in assay [5] it was -0.75 (inactive).

For the molecule `CS(=O)(=O)CCOC(=O)C1=CC(c2ccc(CO)cc2)=CC(c2cccs2)N(Cc2cccc(OC(F)(F)F)c2)C=C1C(=O)OCCS(C)(=O)=O` (stereo not given), the composite z-score in assay [1] worked out at 0.104; in assay [6], 1.72; in [7], 0.0047; in the assay with Torsin-1A (Homo sapiens) [8], 1.45; with Torsin-1A (Homo sapiens) [9], 0.543; in assay [10], 0.75. The z-score is -3.67 (inactive) in [2], 0.676 (inactive) in assay [3], 0.695 (inactive) in assay [4] and -2.12 (inactive) in assay [5].

On to `COc1ccc(C(O)C2C=CC3C(=O)N(c4ccccc4)C(=O)C3N2Nc2ccccc2)c2ccccc12` (stereo not given), for which the composite z-score in assay [1] was 0.145; in assay [6] it was 0.632; in assay [7], 0.382; with Torsin-1A (Homo sapiens) [8], -0.175; with Torsin-1A (Homo sapiens) [9], 0.15; in assay [10] it was -0.506. For the same molecule, the z-score in assay [2] was -2.42 (inactive); in [3], -1.12 (inactive); in [4], 0.24 (inactive); in assay [5], 1.79 (inactive).

In the case of `C=CCC(OC(C)=O)[C@@H]1[C@@H](N(Cc2cc3ccccc3o2)C(=O)c2ccc(-c3ccccc3)cc2)c2cc(OCCCO)ccc2N1C(=O)Cc1ccc2ccccc2c1` (stereo not given in full), the composite z-score is -0.172 in [1]; 0.0693 in [6]; 0.0963 in assay [7]; -0.635 with Torsin-1A (Homo sapiens) [8]; -0.0864 in the assay with Torsin-1A (Homo sapiens) [9]; -0.076 in assay [10]. Besides, the z-score was 0.0758 (inactive) in assay [2], 0.19 (inactive) in assay [3], 1.85 (inactive) in [4] and 0.874 (inactive) in assay [5].

Take `C=CC[C@@]1(C(N)=O)N=C(c2ccc(OCCCO)cc2)O[C@@H]1c1ccccc1N=[N+]=[N-]`: the composite z-score in assay [1] was 0.373; in assay [6], 0.496; in assay [7], 0.195; with Torsin-1A (Homo sapiens) [8], 1.02; with Torsin-1A (Homo sapiens) [9], 0.705; in [10], 0.821. The z-score in [2] was -0.656 (inactive); in assay [3], -0.0376 (inactive); in assay [4], 0.614 (inactive); in assay [5], -1.89 (inactive).

With `CN(C)CCCCNC(=O)[C@@H]1C[C@@H]2C(=O)N[C@@H](CCCCN)C(=O)N2[C@@H]1c1cccc(OCCO)c1`, the composite z-score in [1] was -0.157; in [6], -0.521; in assay [7] it was 0.245; in the assay with Torsin-1A (Homo sapiens) [8], -1.37; with Torsin-1A (Homo sapiens) [9], -2.02; in [10] it was 0.985. Besides, the z-score in [2] was 0.0925 (inactive); in assay [3], -0.703 (inactive); in assay [4] it was -0.805 (inactive); in assay [5], -0.325 (inactive).

`CCCC[C@H]1OB(O)C[C@H]2C1=C(C)Cn1c(=O)n(-c3ccccc3)c(=O)n12`: the composite z-score in [1] is 0.0677; in assay [6] it was -0.124; in assay [7], 0.0301; in the assay with Torsin-1A (Homo sapiens) [8] it was 0.363; in the assay with Torsin-1A (Homo sapiens) [9], -0.0931; in [10], 0.759. Besides, the z-score was 0.007 (inactive) in assay [2], -0.444 (inactive) in assay [3], 0.222 (inactive) in assay [4] and -0.251 (inactive) in assay [5].
